This is an account of results in PubChem BioAssay (NCI).

Assay [1] can be described thus: NCI Yeast Anticancer Drug Screen. Data for the rad50 strain (AID 155).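 Further: 0% = growth of vehicle-only cultures of the same strain.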 To be noted: S. cerevisiae rad50 strain growth inhibition; at 50.0 µM; hits give high values. An outline of the steps: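 A DNA repair-deficient yeast mutant serves as the test organism; compound-induced growth inhibition is calculated against vehicle-treated cells.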
A short description of assay [2]: NCI Yeast Anticancer Drug Screen. Data for the mec2-1 strain (AID 157). To be noted: S. cerevisiae mec2-1 strain, at 50.0 µM, hits give high values. An outline of the steps:
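Each compound was tested on mec2-1 yeast, a strain altered in DNA damage repair or cell cycle control. Growth inhibition is reported relative to vehicle.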

Assay [3] is described as follows: NCI Yeast Anticancer Drug Screen. Data for the sgs1 mgt1 strain (AID 161).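 Further: 0% = growth of cultures given vehicle only.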 Conditions: S. cerevisiae sgs1 mgt1 strain, at 50.0 µM, hits give high values. In short, it runs like this:
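Read-out: growth inhibition vs vehicle controls. Cells: mutant yeast strain deficient in DNA damage repair.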

A short description of assay [4]: NCI Yeast Anticancer Drug Screen. Data for the cln2 rad14 strain (AID 165).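 Further: 0% = growth equal to vehicle treated cultures.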 To be noted: S. cerevisiae cln2 rad14 strain, at 50.0 µM, hits give high values. An outline of the steps:
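Test compounds were added to cln2 rad14 yeast cultures; inhibition of growth was then determined by comparison with vehicle treatment.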

Assay [5] can be described thus: NCI Yeast Anticancer Drug Screen. Data for the bub3 strain (AID 167). To be noted: S. cerevisiae bub3 mutant strain, at 50.0 µM, hits give high values. An outline of the steps: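 Inhibition values come from growth of compound-treated mutant yeast normalised to vehicle-treated controls.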
Assay [6] in a line: NCI Yeast Anticancer Drug Screen. Data for the mlh1 rad18 strain (AID 175). Conditions: S. cerevisiae mlh1 rad18 strain growth inhibition; at 50.0 µM; hits give high values. An outline of the steps:
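Inhibition values reflect reduced growth of mutant yeast versus vehicle-treated controls following compound exposure; the mutations affect DNA damage repair.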

Molecules are shown by their SMILES. About 79,000 compounds went through this panel and 15% of them were active in at least one assay; those are over-represented in the sample as a whole. A number with no mark means an inactive call. Active and inactive are the calls of the source. No stated cut-off is given here; in the data, active means growth inhibition above about 70%; inactive means the rest. Where a SMILES comes first, the peptide text is derived from it. [ ]: non-standard residue; d: D form. The star is where a group is joined. ξ: configuration not given here. ξF = NC(Cc1ccccc1)C(=O)O; Cbz = O=C(OCc1ccccc1)*; Abu = CC[CH](N)C(=O)O; Aib = CC(C)(N)C(=O)O; NHNH2 = NN*

Consider `[O-][n+]1c2ccc(Cl)cc2nc2ccc(Cl)cc21`, for which the growth inhibition was -9.35% in assay [1]; -10.9% in assay [2]; -8.25% in assay [3]; -27.4% in assay [4]; 1.45% in assay [5]; -4.6% in assay [6].

Turning to `CC(C)(C)OC(=O)CNC(=O)C(CSC(c1ccccc1)(c1ccccc1)c1ccccc1)N1C(=O)c2ccccc2C1=O` (stereo not given), the growth inhibition in assay [1] is 45.9%; in assay [2], 32.5%; in assay [3] it was 46.2%; in assay [4], 31.9%; in assay [5], 73.6% (active); in assay [6], 49.5%.

As to `O=C1c2ccccc2C(=O)c2[nH]ncc21`, the growth inhibition in assay [1] was 18.4%; in assay [2], 13.8%; in assay [3] it was -3.25%; in assay [4], -61.6%; in assay [5], 10.1%; in assay [6] it was -1.8%.

On to `CCN(CC)CCCNc1nc2ccccc2c2[nH]c3ccc(OC)cc3c12`, for which the growth inhibition was -37.4% in assay [1]; -26.2% in assay [2]; -41.9% in assay [3]; -36.8% in assay [4]; -40% in assay [5]; -28.2% in assay [6].

`CCC(C)C(CC)C(=O)N(C)C(=O)N(C)C(C)=O` (stereo not given): the growth inhibition in assay [1] was -19.2%; in assay [2], 33.3%; in assay [3] it was 4.5%; in assay [4] it was -33.5%; in assay [5], 13.7%; in assay [6], 12.5%.

As to `COc1ccccc1N1C(=O)/C(=N\OC(=O)c2c(-c3c(Cl)cccc3Cl)noc2C)SC1=S`, the growth inhibition was -13.9% in assay [1]; -26.6% in assay [2]; -19.5% in assay [3]; 11% in assay [4]; -34.8% in assay [5]; -0.2% in assay [6].

Turning to `CC(C)(NC(=O)OCc1ccccc1)C(=O)NC(Cc1ccccc1)C(=O)NN` (stereo not given) (Cbz-[Aib]-[ξF]-NHNH2), the growth inhibition was 0.55% in assay [1]; 7.35% in assay [2]; 7% in assay [3]; 20.9% in assay [4]; 15.4% in assay [5]; -20.1% in assay [6].

In the case of `O=C(Cc1ccccc1)c1c[nH]c2c(O)ccc(O)c12`, the growth inhibition in assay [1] is -15.1%; in assay [2], -9.25%; in assay [3] it was -12.3%; in assay [4] it was -49.1%; in assay [5], -13.9%; in assay [6], -8.45%.

For `COC(=O)NC1=Nc2ccccc2N(C(=O)Oc2ccccc2)S1`, the growth inhibition in assay [1] is 7.8%; in assay [2], 0.6%; in assay [3] it was 26.4%; in assay [4] it was 23.6%; in assay [5] it was 83.2% (active); in assay [6], 33.9%.

For `O=C(O)C#Cc1ccc([N+](=O)[O-])cc1`, the growth inhibition in assay [1] is 13.6%; in assay [2], -7.6%; in assay [3], 2.35%; in assay [4], -20.2%; in assay [5], -11.9%; in assay [6], 16.5%.

As to `CSc1nc(NC2OCC(OC(C)=O)C(OC(C)=O)C2OC(C)=O)c(N=CC=Nc2c(NC3OCC(OC(C)=O)C(OC(C)=O)C3OC(C)=O)nc(SC)n(C)c2=O)c(=O)n1C` (stereo not given), the growth inhibition in assay [1] was -4.3%; in assay [2], -4.85%; in assay [3] it was -19.8%; in assay [4], -16.3%; in assay [5], 7.95%; in assay [6] it was 12.4%.

Regarding `CC(=O)OC1CCC2(C)C(CCC3C2CCC2(C)C3CCC2C(C)(C)O)C1` (stereo not given), the growth inhibition in assay [1] was -2.2%; in assay [2], 0.3%; in assay [3], -16.4%; in assay [4], -9.15%; in assay [5], -2.45%; in assay [6] it was 20.6%.

As to `COc1ccc2c3c([nH]c2c1)[C@H]1C[C@H]2[C@H](C[C@@H](O)[C@H](OC)[C@H]2C(=O)O)CN1CC3`, the growth inhibition is 26.3% in assay [1]; 21% in assay [2]; -18.9% in assay [3]; 1.85% in assay [4]; 23.6% in assay [5]; 30.4% in assay [6].

For the molecule `CC1CN(C(=O)OCC23COC4(C)CCC(C)(OC2)N34)CC(C)O1` (stereo not given), the growth inhibition in assay [1] is 2.6%; in assay [2], -18%; in assay [3] it was 6.9%; in assay [4], 13.4%; in assay [5], -0.7%; in assay [6] it was 5.75%.

On to `CN(C)C1CCC(C=C(C2CCC(CC(=O)O)CC2)C2CCC(CC(=O)O)CC2)CC1` (stereo not given), for which the growth inhibition in assay [1] was -2.95%; in assay [2], -21.5%; in assay [3], 9.6%; in assay [4], 13.6%; in assay [5], 1.05%; in assay [6] it was 6.3%.

On to `CCC(=O)c1nc(N)[nH]c1CC`, for which the growth inhibition in assay [1] is -36.7%; in assay [2], -21.6%; in assay [3], -12.1%; in assay [4], -44.3%; in assay [5] it was -3%; in assay [6], -6.45%.

In the case of `CC1=Nc2c([nH]c(=S)[nH]c2=O)NC(c2c(Cl)cccc2Cl)C1` (stereo not given), the growth inhibition is 3.9% in assay [1]; 11.6% in assay [2]; 14.2% in assay [3]; -4.5% in assay [4]; -4.5% in assay [5]; 34.6% in assay [6].

Consider `CCOC(=O)C1(F)S(=O)(=O)OCCOS1(=O)=O`, for which the growth inhibition was -12.9% in assay [1]; -9.95% in assay [2]; -11.4% in assay [3]; -18.4% in assay [4]; 6.3% in assay [5]; -9.8% in assay [6].

Consider `CCC(N)C(=O)NC(C(N)=O)C(C)C` (stereo not given) (H-[Abu]-Val-NH2; configuration not given here), for which the growth inhibition in assay [1] is 11.1%; in assay [2], -9.75%; in assay [3], -1.55%; in assay [4], -42.4%; in assay [5], -4.7%; in assay [6], 13.2%.

On to `O=C1NC(=O)[C@H]2C3C=CC([C@@H]12)[C@@H]1C(=O)NC(=O)[C@H]31`, for which the growth inhibition in assay [1] was 41.7%; in assay [2], 21.8%; in assay [3], -22.1%; in assay [4], 7.8%; in assay [5] it was -28.7%; in assay [6], -47.6%.
